We go through 36 compounds from PubChem BioAssay (Tox21).

Values joined by “and” are separate entries in the source; they are usually repeats but may differ in a detail not shown here. Identical values can stand only once. Records with an inconclusive call do not appear. A call without a number means that no potency is given here. Where a structure was tested more than once in an assay, its records may differ in their call. Active and inactive are the calls of the source. The call rests on the fitted dose curve; in most records, active means well fitted curve in the direction sought with a large enough effect in the repeat runs; inconclusive means weak or mixed curves; inactive means no such curve, though single readings can be large; an effect the other way counts as inactive or inconclusive. Residues, ends and D or L forms follow the SMILES beside them.
Further: nearly all actives have a fitted effect of over 50% in size.

The first test in a line: qHTS RealTime-Glo MT Cell Viability Assay in HEK293 cells - 32 hour (AID 1224868). Further: potency means the concentration at half of the fitted maximal effect. The following applies: RealTime-Glo luminescence; series mostly up to 76.8 µM. The method, boiled down: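 HEK293 cells were seeded at 600 cells/well together with NanoLuc luciferase and cell-permeant prosubstrate, preincubated 5 h at 37 C/5% CO2, then given compound in DMSO by pintool. Luminescence from viable-cell prosubstrate reduction was read repeatedly over 40 h.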
`O=C1CN(/N=C/c2ccc([N+](=O)[O-])o2)C(=O)N1`: the Potency entry is “inactive”.

Take `CC(O)C(=O)O` (configuration not stated): the Potency entry is “inactive”.

Take `O=NO`: the Potency entry was “inactive”.

Consider `CNC[C@H](O)c1cccc(O)c1`, for which the Potency entry is “inactive”.

Turning to `CCOc1ccc(NC(=O)CC(C)O)cc1` (configuration not stated), the Potency entry was “inactive”.

For `CCCC(CCC)C(=O)O`, the Potency result was “inactive”.

As for `O=C(O)C(=O)O`, the Potency result is “inactive”.

Consider `CCCCC(CC)COC(=O)/C=C/c1ccc(OC)cc1` (configuration not stated), for which the Potency result was “inactive”.

On to `O=S(=O)(O)NC1CCCCC1`, for which the Potency result is “inactive”.

In the case of `O=C(O)c1cccnc1`, the Potency entry is “inactive”.

Turning to `NC(N)=O`, the Potency entry is “inactive”.

`CCCCC1C(=O)N(c2ccccc2)N(c2ccccc2)C1=O`: the Potency result is “inactive”.

For the compound `CC(O)CO` (configuration not stated), the Potency entry is “inactive”.

Take `O=c1ccc2ccccc2o1`: the Potency result was “inactive”.

As to `O=C(c1ccccc1)c1ccccc1`, the Potency result was “inactive”.

As to `NS(=O)(=O)c1cc(C(=O)O)c(NCc2ccco2)cc1Cl`, the Potency entry was “inactive”.

For the compound `CC(C)(Oc1ccc(C2CC2(Cl)Cl)cc1)C(=O)O` (configuration not stated), the Potency result is “inactive”.

Take `CC(C)[C@@H]1CC[C@@H](C)C[C@H]1O`: the Potency entry is “inactive”.

On to `CC(=O)Nc1nnc(S(N)(=O)=O)s1`, for which the Potency entry was “inactive”.

With `O=C(O)c1cccc([N+](=O)[O-])c1`, the Potency entry is “inactive”.

In the case of `NC(=O)NC1NC(=O)NC1=O` (configuration not stated), the Potency result is “inactive”.

As for `O=S(=O)(O)c1ccc2cc(O)ccc2c1`, the Potency entry was “inactive”.

Turning to `c1ccc2[nH]ccc2c1`, the Potency is 2.15 µM (active) and inactive.

In the case of `CCCCOC(=O)CC(CC(=O)OCCCC)(OC(C)=O)C(=O)OCCCC`, the Potency result is “inactive”.

As for `O=C1NC(=O)c2ccccc21`, the Potency entry is “inactive”.

For the compound `N=C(N)c1ccc(OCCCCCOc2ccc(C(=N)N)cc2)cc1`, the Potency was 12.2 µM (active) and 16.6 µM (active).

As for `O=C(O)/C=C\C(=O)O`, the Potency entry was “inactive”.

As for `CC(=O)OCC(COC(C)=O)OC(C)=O`, the Potency result is “inactive”.

For `CC1(C)[C@@H]2CC[C@@]1(C)C(=O)C2`, the Potency result is “inactive”.

Consider `C/C=C/c1ccc(OC)cc1`, for which the Potency entry is “inactive”.

Regarding `O=C(O)CCC(=O)O`, the Potency result was “inactive”.

`COC(=O)[C@H](Cc1ccccc1)NC(=O)[C@@H](N)CC(=O)O` (H-Asp-Phe-OMe): the Potency result was “inactive”.

For `C1N2CN3CN1CN(C2)C3`, the Potency result is “inactive”.

Turning to `O=C(c1ccccc1)C(O)c1ccccc1` (configuration not stated), the Potency result is “inactive”.

As for `O=C(O)CCCCC(=O)O`, the Potency result was “inactive”.

`O=c1cc[nH]c(=S)[nH]1`: the Potency entry is “inactive”.

The nature of the next test: A CellTox Green Cytotoxicity Assay to monitor cytotoxicity in HEK293 cells - 0 hour (AID 1224869). Conditions: CellTox Green fluorescence; series mostly up to 76.8 µM. The method, boiled down: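 Cells (HEK293, 600/well) and dye reagent are dispensed together. After 5 h at 37 C, 23 nL compound is pinned in. Plates stay at 37 C for 40 h with fluorescence read at 0h, 8h, 16h, 24h, 32h and 40h.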
With `O=C1CN(/N=C/c2ccc([N+](=O)[O-])o2)C(=O)N1`, the result was inactive.

For the compound `CC(O)C(=O)O` (configuration not stated), the compound was called inactive.

Take `O=NO`: the compound was classed as inactive.

For `CNC[C@H](O)c1cccc(O)c1`, the compound was classed as inactive.

Regarding `CCOc1ccc(NC(=O)CC(C)O)cc1` (configuration not stated), the result was inactive.

`CCCC(CCC)C(=O)O`: the compound was called inactive.

Consider `O=C(O)C(=O)O`, for which the compound was called inactive.

As for `CCCCC(CC)COC(=O)/C=C/c1ccc(OC)cc1` (configuration not stated), the compound was classed as inactive.

`O=S(=O)(O)NC1CCCCC1`: the compound was called inactive.

With `O=C(O)c1cccnc1`, the result was inactive.

With `NC(N)=O`, the result was inactive.

Take `CCCCC1C(=O)N(c2ccccc2)N(c2ccccc2)C1=O`: the call was inactive.

Turning to `CC(O)CO` (configuration not stated), the compound was classed as inactive.

With `O=c1ccc2ccccc2o1`, the result was inactive.

On to `O=C(c1ccccc1)c1ccccc1`, for which the call was inactive.

For `NS(=O)(=O)c1cc(C(=O)O)c(NCc2ccco2)cc1Cl`, the outcome was inactive.

With `CC(C)(Oc1ccc(C2CC2(Cl)Cl)cc1)C(=O)O` (configuration not stated), the compound was called inactive.

Turning to `CC(C)[C@@H]1CC[C@@H](C)C[C@H]1O`, the outcome was inactive.

As for `CC(=O)Nc1nnc(S(N)(=O)=O)s1`, the call was inactive.

Consider `O=C(O)c1cccc([N+](=O)[O-])c1`, for which the result was inactive.

Turning to `NC(=O)NC1NC(=O)NC1=O` (configuration not stated), the result was inactive.

For the compound `O=S(=O)(O)c1ccc2cc(O)ccc2c1`, the compound was classed as inactive.

Regarding `c1ccc2[nH]ccc2c1`, the compound was classed as inactive.

`CCCCOC(=O)CC(CC(=O)OCCCC)(OC(C)=O)C(=O)OCCCC`: the compound was classed as inactive.

In the case of `O=C1NC(=O)c2ccccc21`, the outcome was inactive.

On to `N=C(N)c1ccc(OCCCCCOc2ccc(C(=N)N)cc2)cc1`, for which the outcome was inactive.

For `O=C(O)/C=C\C(=O)O`, the call was inactive.

For `CC(=O)OCC(COC(C)=O)OC(C)=O`, the compound was classed as inactive.

With `CC1(C)[C@@H]2CC[C@@]1(C)C(=O)C2`, the compound was classed as inactive.

`C/C=C/c1ccc(OC)cc1`: the compound was called inactive.

In the case of `O=C(O)CCC(=O)O`, the compound was called inactive.

With `COC(=O)[C@H](Cc1ccccc1)NC(=O)[C@@H](N)CC(=O)O` (H-Asp-Phe-OMe), the compound was classed as inactive.

`C1N2CN3CN1CN(C2)C3`: the result was inactive.

`O=C(c1ccccc1)C(O)c1ccccc1` (configuration not stated): the compound was classed as inactive.

Regarding `O=C(O)CCCCC(=O)O`, the compound was classed as inactive.

With `O=c1cc[nH]c(=S)[nH]1`, the outcome was inactive.
